Experimental data: PubChem BioAssay AID2401 (Southern Research Specialized Biocontainment Screening …, 2010)
In all, about 2,200 compounds went through this assay and about 530 (24%) were called active.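 Rule for the calls: active = inhibition above a set limit at one or more concentrations of the dose series; inactive = inhibition under that limit at every dose.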 A selection follows. A call without a number means that no potency is given here. Potency and affinity values are given separately.

Experiment: S. Typhimurium nonspecific reporter signal inhibition – Salmonella Typhimurium, GFP fluorescence, counter-screen for PhoP regulon inhibitor project, dose response (AID 2401);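 note: S. typhimurium with Mg-insensitive nmpC-GFP reporter grown at 10 µM Mg2+; drop in reporter fluorescence reflects general culture growth inhibition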
Conditions: 4 h; series mostly up to 150 µM

SMILES	outcome
NC(=O)CCc1c[nH]c2ccccc12	inactive
O=C(Cc1c[nH]c2ccccc12)N/N=C/c1ccc(F)cc1	inactive
CCc1nn2cc(C(=O)c3cc(Cl)ccc3O)cnc2c1-c1ccc(F)cc1	inactive
Cc1cc(C(=O)COC(=O)CNC(=O)c2ccco2)c(C)n1Cc1ccco1	inactive
c1ccc(Nc2ccnc(Nc3ccccc3)n2)cc1	inactive
Cc1[nH]c2ccccc2c1C(O)CN1CCN(c2cccc(C(F)(F)F)c2)CC1 (stereo not drawn)	inactive
Brc1cccc(CNc2nc3ccccc3n2CCN2CCCCC2)c1	inactive
Cc1cc(C(=O)N/N=C/c2ccc[nH]2)no1	inactive
CC(C)CCNC(=S)Nc1ccc([N+](=O)[O-])cc1	inactive
CC1=CC(C)C2(CO)COC(c3ccccc3O)C1C2C (stereo not drawn)	inactive
CCOC(=O)c1sc(-c2ccc(C(F)(F)F)cc2)nc1O	inactive
CC(Oc1ccc(Cl)cc1)c1ccnn1S(=O)(=O)c1ccccc1 (stereo not drawn)	inactive
CC(=O)Nc1ccc(S(=O)(=O)N2CCC(n3cnc4cc(F)ccc43)CC2)cc1	inactive
CCOC(=O)C1=C(C)N=c2s/c(=C\c3ccncc3)c(=O)n2C1c1ccc2c(c1)OCO2 (stereo not drawn)	inactive
COc1ccc(C(=O)COc2nc(C)cc(C)c2C#N)cc1	inactive
COc1ccc2nc(NC(=O)C3CCCN3S(=O)(=O)c3ccc(C)cc3)sc2c1 (stereo not drawn)	inactive
Clc1ccc(Nc2ncnc3c2cnn3-c2ccccc2)cc1	inactive
COc1cc(CNc2ccc(CNc3ncn[nH]3)cc2)ccc1OCC(=O)NC(C)(C)C	inactive
NC[C@@]12CCCC1C1CCC2C1 (stereo partly drawn)	inactive
O=C(Oc1ccc[nH]c1=O)c1cc([N+](=O)[O-])cc([N+](=O)[O-])c1	inactive
CC(O)CNc1cc(N)c([N+](=O)[O-])cc1[N+](=O)[O-] (stereo not drawn)	inactive
CC(NC(=O)C1(C)CC1(Br)Br)C(C)(C)C (stereo not drawn)	inactive
Cc1cc(C(=O)N/N=C/c2cc(Br)cc(Br)c2OC(=O)c2ccccc2)n[nH]1	inactive
Cc1cc2ncn(C3CC(=O)N(Cc4ccc(N5CCCC5=O)cc4)C3=O)c2cc1C (stereo not drawn)	inactive

SMILES	outcome
O=C(CSc1nnc2n(C3CCCCC3)c(=O)c3ccccc3n12)OC1CCCCC1	inactive
Cc1ccc2cc(C(=O)O)c(C)nc2c1	inactive
Cc1ccccc1NC(=O)Nc1cccs1	inactive
Cc1ccc(S(=O)(=O)N2CCCC2C(=O)OCc2ccco2)cc1 (stereo not drawn)	inactive
CCCOc1ccc(Cn2cnc3ccccc32)cc1	inactive
Cc1cc(C)nc(NC(=O)Cc2cccs2)n1	inactive
Cc1c(C)n(Cc2ccccc2)c2ncnc(N)c12	inactive
O=C(NCc1cccnc1)c1cc2ccccc2oc1=O	inactive
COC(=O)Cc1ccc(NC(=S)N2CCN(c3ccc(F)cc3)CC2)cc1	inactive
CCn1cc(C(=O)NCc2ccncc2)c(=O)c2cc(F)c(N3CCN(C(=O)c4ccco4)CC3)cc21	inactive
Cc1cc(SCC(N)=O)nc(SCC(=O)c2ccccc2)n1	inactive
COC(=O)C1(O)CC(C(C)C)=NN1C(=O)c1ccc(Cl)cc1 (stereo not drawn)	inactive
Cc1ccc(C(=O)NC(=S)Nc2cccc3c(C)cc(C)nc23)cc1	inactive
Cc1ccc(Nc2nnc(C3C(=O)N(C)C4(C)CC3c3cc(Br)ccc3O4)s2)cc1 (stereo not drawn)	inactive
Cc1cccc(OCCSCc2nc3ccccc3[nH]2)c1	inactive
Cn1c(SCC(=O)N2c3ccccc3CCc3ccccc32)nnc1-c1cc2ccccc2cc1O	inactive
O=C(Cn1nc(C(F)(F)F)c2c1CCCCC2)N1CCOCC1	inactive
CCOC(=O)C1=CSC2=NS(=O)(=O)CCN12	inactive
[O-]/[N+](=C\c1ccncc1)c1ccccc1	inactive
Cc1c(C(=O)Nc2cccc(Cl)c2)c2ccccn2c1CCc1ccncc1	inactive
COc1cc(C)ccc1OCCCOc1ccccc1Br	inactive
COC(=O)c1cc(C#N)c(Oc2ccccc2OC)nc1C	inactive
Cc1occc1C(=O)n1cnc2ccccc21	inactive
COc1cccc2[nH]c3c(N4CCC(C)CC4)ncnc3c12	inactive

SMILES	outcome
NC(=O)C1(NC(=O)[C@@H]2CC3(CC(c4cccc(NC(=O)[C@@H]5CCC(=O)N5)c4)=NO3)CN2C(=O)Cc2ccc(Cl)cc2)CC1 (stereo partly drawn)	inactive
Cc1ccc(/C(O)=C2\C(=O)C(=O)N(CC(C)O)C2c2cccc(F)c2)cc1 (stereo not drawn)	inactive
CCCCOc1ccc(S(=O)(=O)NNC(=O)C2Cc3c(ccc4ccccc34)O2)cc1 (stereo not drawn)	inactive
O=C(CN1CCCCC1)Nc1cccc(Br)c1	inactive
Cc1ccc(S(=O)(=O)c2c(C(=O)c3ccccc3)cnc3cc4c(cc23)OCCO4)cc1	inactive
OC(COc1ccc2ccccc2c1Br)Cn1ccnc1 (stereo not drawn)	inactive
CC(C)c1ccc(C2NC(=O)NC3=C2CCc2ccccc23)cc1 (stereo not drawn)	inactive
CC(=O)c1ccc(NC(=O)Nc2cccc(Cl)c2)cc1	inactive
O=C(Nc1ccc(Cl)c(Cl)c1)Nc1ccccc1O	inactive
N/C(=N/OC(=O)c1ccccc1Cl)c1ncc([N+](=O)[O-])s1	inactive
CCCCOc1ccc(NC(=O)Nc2nnc(C)s2)cc1	inactive
Cc1ccc(Oc2ccc3c(c2)C(=O)N(c2ccc(S(=O)(=O)Nc4nccs4)cc2)C3=O)cc1	inactive
CN(C)C(CNC(=O)Nc1cccc(Cl)c1)c1cccnc1 (stereo not drawn)	inactive
COc1ccc(N2CCN(C(=O)C3CCCO3)CC2)cc1 (stereo not drawn)	inactive
CN1C(=O)CC(P(=O)(c2ccccc2)c2ccccc2)N(C)C1=O (stereo not drawn)	inactive
c1ccc(OCCCN2CCCC2)cc1	inactive
O=C(C1CCN(C2CC(=O)N(Cc3ccccc3)C2=O)CC1)N1CCCCCC1 (stereo not drawn)	inactive
COc1cccc(NC(=O)Cn2c(=O)n(CCCC(=O)NCc3ccco3)c(=O)c3ccccc32)c1	inactive
Nc1ccc2oc(=O)c3ccccc3c2c1	inactive
Nc1ccc2oc3ccccc3c2c1	inactive
COC(=O)c1sccc1NC(=O)CSc1ccccc1NS(=O)(=O)c1ccc(Cl)cc1	inactive
Cc1ccc(N2C(=O)CC(n3ccnc3)C2=O)cc1C (stereo not drawn)	inactive
CCN(CC)CCCn1c(=S)[nH]c2cc(OC)c(OC)cc2c1=O	inactive
CC(=O)C1=C(C)Nc2ncnn2C1c1ccccc1OCc1ccccc1 (stereo not drawn)	inactive

SMILES	outcome
CCOc1ccc(-n2c(SCc3nc(-c4ccc(C)cc4)no3)nnc2-c2ccncc2)cc1	inactive
O=S(=O)(Nc1ccc2c(c1)nc1n2CCN(Cc2ccccc2)C1)c1ccc(Cl)cc1	inactive
Nc1cccc(-c2nc3ccc(N)cc3s2)c1	inactive
O=C(NCc1ccco1)c1ccc(Br)s1	inactive
Cn1c(=N)n(CC(=O)c2ccc(Br)s2)c2ccccc21	inactive
O=C(Nc1cccn(Cc2c(Cl)cccc2Cl)c1=O)c1ccccc1Cl	inactive
CCCCCCOC(=O)Sc1nc2ccccc2o1	inactive
COc1ccc(C(=O)C(CO)Oc2ccccc2OC)cc1OC (stereo not drawn)	inactive
COc1ccccc1OCc1ccc(C(=O)N2CCN(C(=O)c3ccco3)CC2)cc1	inactive
Clc1ccc(OCCn2cnc3ccccc32)cc1	inactive
Cc1cccc(OCCCSc2nc3ccc(C)cc3[nH]2)c1	inactive
S=C(Nc1ccccc1)Nc1nc2ccccc2n1CCOc1ccc(Cl)cc1	inactive
COc1ccc(/C=C/C(=O)O)cc1COc1cccc(C)c1	inactive
COc1ccccc1NC(=S)NNC(=O)c1c(Cl)c(C)nn1C	inactive
Cc1ccc(Nc2nc(CSc3nnc(-c4cccnc4)n3-c3ccccc3F)cs2)cc1	inactive
O=C(c1cccc(S(=O)(=O)N2CCOCC2)c1)N1CCCC1	inactive
O=C(c1ccccc1)N1CCSC1=S	inactive
Cn1c(-c2ccc3nc(N)sc3c2)nc2cc(N)ccc21	inactive
Nc1ccc(Nc2ccccc2N)cc1	inactive
Cc1cc2c(c(=O)n1C)C(Cc1ccccc1)C(C#N)=C(N)O2 (stereo not drawn)	inactive
O=C(CSc1nc2[nH]ncc2c(=O)[nH]1)N1CCCCC1	inactive
C=CCNC(=S)NNC(=O)c1cccn(Cc2ccc(Cl)cc2)c1=O	inactive
COc1ccc(-c2cc(N3CCCC3)n3ncnc3n2)cc1	inactive
Cc1ccc(OCc2nc3ccccc3[nH]2)cc1	inactive

SMILES	outcome
COc1ccc(OCCSc2nnc3sc4ccccc4n23)cc1	inactive
COC(=O)Cn1c(C)nc2ccccc21	inactive
CNc1ncc(Cc2ccccc2)s1	inactive
CCn1c(SCc2ccc(F)cc2)nnc1C1CCN(S(=O)(=O)c2ccc(OC)cc2)CC1	inactive
O=C1CC(c2ccco2)CC(O)=C1C=Nc1cc(Cl)cc(Cl)c1 (stereo not drawn)	inactive
c1csc(C2Nc3ccccc3-c3nc4ccccc4n32)c1 (stereo not drawn)	inactive
C=CCOc1ccc(Br)cc1/C=N/O	inactive
O=C(Cc1cn2ccsc2n1)Nc1ccccc1Oc1ccccc1	inactive
CCn1c2ccccc2c2cc(N)ccc21	inactive
CC(C)(C)c1ccc(C(=O)Nc2ccc(C=C(C#N)C#N)cc2)cc1	inactive
C=CCNC(=O)CC(=O)N/N=C/c1ccc(C(=O)OC)cc1	inactive
Cc1[nH]nc2c1C(c1cc(Br)cs1)C(C#N)=C(N)O2 (stereo not drawn)	inactive
Cc1cc(C)cc(-n2nc(C)cc2N)c1	inactive
N#CC(CC(=O)c1ccc(F)cc1)c1ccc2c(c1)OCO2 (stereo not drawn)	inactive
CCn1c(Cc2c(C)[nH]c3ccccc23)n[nH]c1=S	inactive
O=c1[nH]c2ccccc2n1C1=CCCC1	inactive
c1ccc2c3c([nH]c2c1)-c1[nH]ncc1CC3	inactive
Nc1c(C(=O)NCCc2ccc(Cl)cc2)sc2ccc(S(=O)(=O)N3CCCCC3)cc12	inactive
CSc1cccc(NC(=O)c2ccco2)c1	inactive
CC1N(C)c2cc(NC(=O)c3ccco3)ccc2C1(C)C (stereo not drawn)	inactive
Cc1oc(CC(C)C)c(CN2CCCC2)c1C(=O)O	inactive
COc1ccc2c(c1)[nH]c1c(N3CCN(Cc4ccc5c(c4)OCO5)CC3)ncnc12	inactive
